High-throughput results from PubChem.
RPL19A-GFP yeast – modulators of TOR pathway RPL19A-GFP in S. cerevisiae | S. cerevisiae RPL19A-GFP strain, flow cytometry, 3 h; stronger effect = lower value | percent response vs DMSO, % at 10 µM | hit rate 0.3% among 330,000 | AID 2025;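 active = percent response vs DMSO below 50%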;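 also: median channel GFP fluorescence of the barcoded RPL19A-GFP strain; ratio of sample median GFP to plate DMSO average so 100% = DMSO; lower means less RPL19A-GFP as with rapamycin TOR inhibition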
MEP2-GFP yeast – yeast TOR pathway MEP2-GFP modulation; S. cerevisiae MEP2-GFP strain, flow cytometry GFP, 3 h; 100% = DMSO control level; GFP response vs DMSO, % at 10 µM; hit rate 0.51% among 330,000; AID 2016;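 active = GFP response versus DMSO above a set limit, roughly screen mean plus 3 SD, cut at about 180% in these data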;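 also: median GFP fluorescence of the barcode-gated MEP2-GFP cells per well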
LAP4-GFP MLPCN – alters LAP4-GFP fluorescence in TOR pathway yeast screen. S. cerevisiae LAP4-GFP multiplex, flow cytometry GFP, 3 h; median GFP as percent of DMSO wells. GFP response vs DMSO, % at 10 µM. hit rate 0.34% among 320,000;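 active = GFP response vs DMSO above a set limit, about the screen mean plus 3 SD, cut at about 150% in these data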
AGP1 TOR yeast – modulators of TOR pathway AGP1-GFP in S. cerevisiae | S. cerevisiae AGP1-GFP multiplex flow cytometry, 3 h; GFP as percent of DMSO wells | GFP response vs DMSO, % at 10 µM | hit rate 0.02% among 320,000 | AID 2066;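 active = GFP response relative to DMSO above a set limit, near screen average plus 3 SD, cut at about 150% in these data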;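 also: median GFP channel fluorescence of the gated AGP1 strain per well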
CIT2-GFP yeast – alters CIT2-GFP fluorescence in TOR pathway yeast screen. S. cerevisiae CIT2-GFP strain, flow cytometry, 3 h; 100 means same as DMSO wells. GFP response vs DMSO, % at 10 µM. hit rate 0.065% among 320,000. AID 2029;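 active = GFP response relative to DMSO above a set limit, near the screen mean plus 3 SD, cut at about 150% in these data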;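 also: ratio of well median GFP fluorescence to mean of DMSO wells on the plate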
LAP4-GFP pick2 – reconfirmed LAP4-GFP TOR pathway modulator in yeast | S. cerevisiae LAP4-GFP strain, flow cytometry GFP, 3 h | hit rate 20% among 590 | shares compounds with LAP4-GFP MLPCN | GFP response vs DMSO, % at 10 µM;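 active = GFP signal as percent of the solvent control above about 150%, meaning raised reporter expression, limit read from the data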;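 also: ratio of well median GFP fluorescence to plate DMSO mean so 100% = DMSO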
MEP2 cherry2 – yeast MEP2-GFP modulation, second cherry pick; shares compounds with LAP4-GFP MLPCN; S. cerevisiae MEP2-GFP strain, flow cytometry GFP, 3 h; GFP response vs DMSO, % at 10 µM; hit rate 10% among 590;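 active = GFP signal above 150% of the solvent control wells, that is a rise of more than half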;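 also: median channel GFP fluorescence of all gated yeast cells per well; ratio of median GFP to plate DMSO average so 100% = DMSO level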
RPL19A-GFP pick2 – reconfirmed modulator of RPL19A-GFP TOR reporter in yeast. GFP response vs DMSO, % at 10 µM. shares compounds with LAP4-GFP MLPCN. AID 2623. hit rate 3% among 590. S. cerevisiae RPL19A-GFP strain, flow cytometry GFP, 3 h; stronger effect = lower value; 100% means same as DMSO wells;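 active = under 65% GFP response relative to DMSO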;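 also: median GFP channel fluorescence per well over the all cells gate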
CIT2-GFP pick2 – second confirmation of modulators of TOR reporter CIT2-GFP in yeast; GFP response vs DMSO, % at 10 µM; hit rate 8% among 590; S. cerevisiae CIT2-GFP strain, flow cytometry GFP, 3 h; DMSO control wells read 100%; shares compounds with LAP4-GFP MLPCN;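 active = GFP response vs DMSO above about 150%, limit read from the data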;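 also: median green fluorescence per well over all gated yeast cells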
AGP1-GFP pick2 – second confirmation of modulators of TOR reporter AGP1-GFP in yeast; shares compounds with LAP4-GFP MLPCN; S. cerevisiae AGP1-GFP strain, flow cytometry GFP, 3 h; percent response vs DMSO, % at 10 µM; 590 tested, under 10 active;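 active = over 150 percent of DMSO response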;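 also: median GFP channel fluorescence over all cells without mother daughter split; sample median GFP divided by mean DMSO control so 100% equals DMSO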
s288c autofluor – compound is autofluorescent in yeast s288c cells; 610 tested, under 10 active; S. cerevisiae s288c, 520 nm autofluorescence, flow cytometry, 3 h; stronger effect = higher value; zero means same as solvent-only cells; shares compounds with LAP4-GFP MLPCN; fluorescence change (kMESF span) at 33 µM; AID 2757;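 active = fluorescence span over the dose series, or activity score, above about 33, limit read from the data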
Starred values were filed as active, the others as inactive. An excerpt weighted towards active compounds, which were near 0.92% of everything screened.

`O=C1NC(=O)N(Cc2ccc(F)cc2)C(=O)/C1=C/c1cccs1` gave RPL19A-GFP yeast 87.7, MEP2-GFP yeast 99.5, LAP4-GFP MLPCN 169.6*, AGP1 TOR yeast 90.8, CIT2-GFP yeast 76.4, LAP4-GFP pick2 196.2*, MEP2 cherry2 133.1, RPL19A-GFP pick2 76.1, CIT2-GFP pick2 79.2, AGP1-GFP pick2 80.9 and s288c autofluor 0.1.
`CC1(C)C[C@H]2C=C(C=O)[C@]3(C=O)C[C@]3(C)[C@H]2C1` gave RPL19A-GFP yeast 61.0, MEP2-GFP yeast 121.7, LAP4-GFP MLPCN 149.4, AGP1 TOR yeast 70.4, CIT2-GFP yeast 103.0, LAP4-GFP pick2 198.1*, MEP2 cherry2 201.3*, RPL19A-GFP pick2 78.6, CIT2-GFP pick2 187.7*, AGP1-GFP pick2 91.3 and s288c autofluor 1.4.
For CC1CCCCN1C(=O)c1ccc(N2CC3CC(C2)c2cccc(=O)n2C3)c([N+](=O)[O-])c1 (centres undefined) the results were RPL19A-GFP yeast 100.6, MEP2-GFP yeast 105.3, LAP4-GFP MLPCN 92.9, AGP1 TOR yeast 103.7 and CIT2-GFP yeast 101.3.
For C/C(=C\c1ccc(N(C)C)cc1)[N+](=O)[O-] the results were RPL19A-GFP yeast 101.9, MEP2-GFP yeast 102.4, LAP4-GFP MLPCN 155.2*, AGP1 TOR yeast 102.5, CIT2-GFP yeast 100.1, LAP4-GFP pick2 103.2, MEP2 cherry2 92.6, RPL19A-GFP pick2 98.5, CIT2-GFP pick2 111.2 and AGP1-GFP pick2 98.6.
Screening O=C1NC(=O)N(Cc2ccccc2Cl)C(=O)/C1=C/c1cccs1 returned RPL19A-GFP yeast 95.0, MEP2-GFP yeast 82.8, LAP4-GFP MLPCN 133.4, AGP1 TOR yeast 81.4 and CIT2-GFP yeast 77.3.
